Assay results reported in PubChem BioAssay.
Results filed as inconclusive are left out. Calls of active or inactive are those of the source.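 The calls were made as follows, unless noted: active = efflux inhibition above 0.42, the validation set average plus 4 SD; inconclusive = no clear call, values can overlap the other calls; inactive = the rest.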

Experiments:
[1] = rapamycin-like changes in RPL19A-GFP expression – cell-based, S. cerevisiae, multiplex flow cytometry, primary screen (AID 1862; in the data active = percent of DMSO control GFP below about 86%;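 also: lower values mimic rapamycin by blocking the RPL19A rise seen in DMSO cells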); settings: S. cerevisiae RPL19A-GFP strain, flow cytometry fluorescence, 3 h; at 10 µM; stronger effect = lower value
[2] = TOR pathway GLN3 branch reporter MEP2-GFP changes – S. cerevisiae, multiplex flow cytometry, primary screen (AID 1867;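 active = GFP response, as percent of the DMSO control, above the screen-wide mean plus 3 SD, about 139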;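 also: median GFP channel fluorescence of barcode-gated MEP2-GFP cells measured by flow cytometry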); settings: S. cerevisiae MEP2-GFP strain, 3 h, at 10 µM, stronger effect = higher value, 100% means same as DMSO wells
[3] = TOR pathway RTG branch CIT2 reporter changes – S. cerevisiae, GFP fusion, multiplex flow cytometry, primary screen (AID 1870;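 active = percent response above a set limit, the screen-wide mean plus 3 SD, cut at about 130% in these data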;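 also: barcoded CIT2-GFP strain pooled with four other GFP strains with rapamycin as positive control; median GFP fluorescence per well over plate mean of DMSO wells so 100% = DMSO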); settings: S. cerevisiae CIT2-GFP expression, 3 h, at 10 µM, stronger effect = higher value
[4] = TOR pathway LAP4-GFP level changes – S. cerevisiae, multiplex flow cytometry, primary screen (AID 1873;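 active = GFP signal, as percent of the solvent control, above the screen mean plus 3 SD, about 149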); settings: S. cerevisiae LAP4-GFP expression, 3 h, at 10 µM, stronger effect = higher value
[5] = yeast AGP1-GFP level changes, GLN3 branch – cell-based, multiplex flow cytometry, S. cerevisiae, primary screen (AID 1887;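 active = GFP signal above the screen-wide mean plus 3 SD, that is over about 124.5% of the solvent control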;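 also: AGP1-GFP fusion strain of S. cerevisiae within a five-strain barcoded multiplex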); settings: 3 h, at 10 µM, stronger effect = higher value
[6] = reduced mouse 2C T cell binding to pMHC/ICAM-1 vesicles – MLPCN validation set, flow cytometry, LFA-1/ICAM-1 modulator project, pilot screen (AID 2523;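 active = response below a set limit, under 55% cells CD8-positive and vesicle-bound, and CD8 cells' 90th-percentile brightness under 279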;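 as to vesicle binding response: mean PE anti-B7-1 fluorescence of CD8+ cells relative to row control; 100% = QL9-loaded vesicles with DMSO vehicle in the same plate row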); settings: 2C mouse CD8+ T cells, at 7 µM, stronger effect = lower value; double positive events: measured here: CD8+/vesicle+ event percentage
[7] = target: Integrin beta-1 (Homo sapiens) + Integrin alpha-4 (Homo sapiens) (UniProt P13612+P05556); test: alpha4beta1 integrin LIBS antibody binding reduction – U937 cells, HUTS-21 mAb, flow cytometry, validation set, VLA-4 allosteric modulator project, pilot screen (AID 2674;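 active = inhibition above 50%, about 3 SD of the validation set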;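 also: antibody binding induced by the VLA-4 ligand LDV present at three times its Kd; 0% = LDV ligand with antibody and no compound and 100% = antibody without LDV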); settings: HUTS-21 LIBS mAb binding, at 6.7 µM, stronger effect = higher value, binding induced by LDV ligand
[8] = calorie-restriction mimetic ROS inhibitors, yeast – validation compound set, pilot screen (AID 2706;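 active = superoxide response below 65% of plate, a cut near 3 SD across the whole screen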;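 also: yeast exposed to compound for one week at 30 degrees C before staining; 100% = mean of all compound wells on the same plate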); settings: S. cerevisiae aging, superoxide DHE fluorescence; at 10 µM; stronger effect = lower value
[9] = target: Beta-adrenergic receptor kinase 1 (Homo sapiens) (UniProt P25098); test: GRK2 binders displacing RNA aptamer, biochemical, validation, human GRK2, bead flow cytometry (AID 488806;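 active = aptamer binding inhibition above 30%, about 3 SD of noise from non-fluorescent compounds; inactive = inhibition at or below 30%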); settings: bead-bound GRK2, FAM-aptamer displacement, at 10 µM, stronger effect = higher value
[10] = target: Beta-2 adrenergic receptor (Homo sapiens) (UniProt P07550); test: agonist-induced loss of surface beta2AR – cell-based, FAP fluorogen, flow cytometry, validation set, pilot screen (AID 504459;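 active = percent response above 42, roughly 3 SD of non-fluorescent test compounds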;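 also: agonist-driven loss of surface beta2AR via internalization measured by FAP dye flow cytometry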); settings: Am2.2-beta2AR cells, at 10 µM, stronger effect = higher value
[11] = target: AP-2 complex subunit beta (Homo sapiens) (UniProt P63010); test: beta-arrestin/AP2 interaction blockers – biochemical, validation set, GST-AP2 beads, flow cytometry, pilot screen (AID 504541;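 active = inhibition above 54%, about 3 SD of non-fluorescent compounds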;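 also: AP2 carries R879A mutation and is captured from E. coli lysate; bead-bound FITC arrestin peptide fluorescence measuring arrestin peptide binding to AP2; 0% = DMSO wells and 100% = excess unlabeled arrestin peptide control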); settings: FITC arrestin peptide, at 10 µM, stronger effect = higher value, AP2 beta2 appendage fragment, R879A mutant
[12] = cytosolic pH regulators acting via V-ATPase – S. cerevisiae, pHLuorin, HTS validation (AID 504600; in the data active = response above about 15%;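 also: plate controls were DMSO for no effect and reference compound for full effect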); settings: V-ATPase proton transport, at 10 µM, stronger effect = higher value
[13] = tested on: anti-desmoglein-3 scFv antibody binding to human DSG3; test: blockers of pathogenic pemphigus antibody–desmoglein-3 binding – biochemical, validation compound set, bead-based, flow cytometry, pilot screen (AID 588368;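 active = binding below the plate cutoff, the plate median minus 3 SD, with a reading above zero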;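 also: signal is the median channel fluorescence of bead-bound GFP antibody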); settings: Protein G beads, DSG3-Fc, scFv-GFP binding, at 10 µM, stronger effect = lower value
[14] = Nile Red efflux blockade in pump-expressing yeast – validation compound set, multiplex, phenotypic, pilot screen (AID 588506);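 also: Nile Red retained in cells so higher fluorescence means more efflux inhibition; 0 = negative control wells and 1 = enniatin B 25 µM full block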; settings: S. cerevisiae pump-expressing triplex, Nile Red efflux flow cytometry; at 10 µM; stronger effect = higher value; the pumps come from Candida albicans
[15] = target: ATP-binding cassette sub-family B member 6 (Homo sapiens) (UniProt Q9NP58); test: blockers of ABCB6-driven porphyrin uptake – K562-ABCB6 cells, flow cytometry, validation set, pilot screen (AID 588550;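 active = inhibition above the screen-wide mean plus 3 SD, about 51%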;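 also: 0% = DMSO wells and 100% = benzethonium chloride 70 µM positive control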); settings: K562-ABCB6 porphyrin accumulation, 1 h, at 10 µM, stronger effect = higher value
[16] = AML differentiation inducers, ER-HoxA9 marrow cells – cell-based, GFP/MAC1 double positive, flow cytometry, validation set, primary screen (AID 588685;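 active = differentiation response of at least 50%, scaled between solvent and reference control, from cells with both markers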;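 also: compound exposure lasts four days before antibody staining and flow analysis; 0% = DMSO wells and 100% = 5 µM fulvestrant positive control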); settings: stronger effect = higher value, normalized: vehicle 0, fulvestrant 100

Integrin beta-1 (Homo sapiens) + Integrin alpha-4 (Homo sapiens), sequence (P05556 whole entry, looked up): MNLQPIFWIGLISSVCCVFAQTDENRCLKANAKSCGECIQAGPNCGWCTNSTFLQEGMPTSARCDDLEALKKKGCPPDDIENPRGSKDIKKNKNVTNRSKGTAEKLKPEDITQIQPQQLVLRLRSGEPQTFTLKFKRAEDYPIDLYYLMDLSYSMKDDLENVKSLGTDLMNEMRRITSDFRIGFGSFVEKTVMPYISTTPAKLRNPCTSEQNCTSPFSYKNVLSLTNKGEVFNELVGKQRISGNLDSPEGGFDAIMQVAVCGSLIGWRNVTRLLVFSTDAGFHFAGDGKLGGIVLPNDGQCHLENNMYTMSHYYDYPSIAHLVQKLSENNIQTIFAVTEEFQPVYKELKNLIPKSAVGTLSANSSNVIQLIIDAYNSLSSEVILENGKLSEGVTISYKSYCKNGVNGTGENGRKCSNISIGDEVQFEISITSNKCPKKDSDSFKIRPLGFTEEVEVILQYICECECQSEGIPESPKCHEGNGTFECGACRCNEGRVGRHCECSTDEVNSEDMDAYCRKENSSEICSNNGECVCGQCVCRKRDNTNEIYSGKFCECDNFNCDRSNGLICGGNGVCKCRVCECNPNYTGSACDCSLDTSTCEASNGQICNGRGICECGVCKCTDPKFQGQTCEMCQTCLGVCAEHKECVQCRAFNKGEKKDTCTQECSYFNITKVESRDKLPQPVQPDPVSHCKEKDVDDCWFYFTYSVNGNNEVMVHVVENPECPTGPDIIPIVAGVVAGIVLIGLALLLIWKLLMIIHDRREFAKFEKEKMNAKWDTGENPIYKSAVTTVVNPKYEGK
Integrin beta-1 (Homo sapiens) + Integrin alpha-4 (Homo sapiens), sequence (P13612 whole entry, looked up): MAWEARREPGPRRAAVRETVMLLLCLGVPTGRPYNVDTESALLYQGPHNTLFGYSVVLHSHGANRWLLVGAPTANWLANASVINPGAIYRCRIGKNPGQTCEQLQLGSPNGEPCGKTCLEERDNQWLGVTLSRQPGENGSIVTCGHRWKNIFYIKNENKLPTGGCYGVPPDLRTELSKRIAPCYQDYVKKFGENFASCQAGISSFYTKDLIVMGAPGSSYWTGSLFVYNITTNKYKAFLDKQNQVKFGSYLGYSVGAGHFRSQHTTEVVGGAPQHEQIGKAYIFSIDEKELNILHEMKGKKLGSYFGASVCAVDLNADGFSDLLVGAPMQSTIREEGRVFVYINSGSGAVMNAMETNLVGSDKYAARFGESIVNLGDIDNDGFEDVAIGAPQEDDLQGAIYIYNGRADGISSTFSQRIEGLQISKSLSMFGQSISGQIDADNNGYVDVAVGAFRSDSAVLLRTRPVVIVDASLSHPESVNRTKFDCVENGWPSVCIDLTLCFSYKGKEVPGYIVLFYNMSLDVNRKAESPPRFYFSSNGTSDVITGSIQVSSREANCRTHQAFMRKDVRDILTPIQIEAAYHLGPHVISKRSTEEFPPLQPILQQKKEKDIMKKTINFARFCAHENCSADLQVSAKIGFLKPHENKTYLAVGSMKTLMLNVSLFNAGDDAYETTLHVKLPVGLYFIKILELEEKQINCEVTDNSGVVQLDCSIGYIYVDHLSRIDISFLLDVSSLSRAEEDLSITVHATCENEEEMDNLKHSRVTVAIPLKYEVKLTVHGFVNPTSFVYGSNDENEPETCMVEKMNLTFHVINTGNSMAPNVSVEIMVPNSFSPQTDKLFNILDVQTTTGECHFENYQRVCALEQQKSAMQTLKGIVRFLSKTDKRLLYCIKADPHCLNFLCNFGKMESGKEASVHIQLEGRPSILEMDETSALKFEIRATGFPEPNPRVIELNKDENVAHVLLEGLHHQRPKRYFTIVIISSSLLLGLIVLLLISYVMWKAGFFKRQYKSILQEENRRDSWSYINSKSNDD
ATP-binding cassette sub-family B member 6 (Homo sapiens), sequence (Q9NP58 whole entry, looked up): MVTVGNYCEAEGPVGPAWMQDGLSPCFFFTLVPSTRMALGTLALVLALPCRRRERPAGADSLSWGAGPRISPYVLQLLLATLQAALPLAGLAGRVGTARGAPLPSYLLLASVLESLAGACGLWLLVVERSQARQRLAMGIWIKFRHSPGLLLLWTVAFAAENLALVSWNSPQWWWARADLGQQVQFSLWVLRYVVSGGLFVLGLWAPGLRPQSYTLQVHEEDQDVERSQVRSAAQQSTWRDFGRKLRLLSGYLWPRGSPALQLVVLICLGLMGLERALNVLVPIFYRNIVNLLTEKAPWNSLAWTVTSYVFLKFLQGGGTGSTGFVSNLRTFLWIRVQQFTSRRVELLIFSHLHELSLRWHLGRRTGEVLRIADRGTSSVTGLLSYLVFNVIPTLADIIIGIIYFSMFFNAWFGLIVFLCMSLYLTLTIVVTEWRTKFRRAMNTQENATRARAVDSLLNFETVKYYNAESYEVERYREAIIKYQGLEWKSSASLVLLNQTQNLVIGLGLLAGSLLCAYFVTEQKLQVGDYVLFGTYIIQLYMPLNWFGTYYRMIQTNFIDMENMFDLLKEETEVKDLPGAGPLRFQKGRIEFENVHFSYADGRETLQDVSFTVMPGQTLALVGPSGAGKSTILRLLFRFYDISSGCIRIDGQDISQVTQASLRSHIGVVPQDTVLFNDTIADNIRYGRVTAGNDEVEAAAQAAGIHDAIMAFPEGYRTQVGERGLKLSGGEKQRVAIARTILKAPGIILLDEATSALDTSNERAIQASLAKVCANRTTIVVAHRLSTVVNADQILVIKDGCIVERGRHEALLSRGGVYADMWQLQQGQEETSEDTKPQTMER
AP-2 complex subunit beta (Homo sapiens), sequence (P63010 whole entry, looked up, the tested form may be a part, one chain of several): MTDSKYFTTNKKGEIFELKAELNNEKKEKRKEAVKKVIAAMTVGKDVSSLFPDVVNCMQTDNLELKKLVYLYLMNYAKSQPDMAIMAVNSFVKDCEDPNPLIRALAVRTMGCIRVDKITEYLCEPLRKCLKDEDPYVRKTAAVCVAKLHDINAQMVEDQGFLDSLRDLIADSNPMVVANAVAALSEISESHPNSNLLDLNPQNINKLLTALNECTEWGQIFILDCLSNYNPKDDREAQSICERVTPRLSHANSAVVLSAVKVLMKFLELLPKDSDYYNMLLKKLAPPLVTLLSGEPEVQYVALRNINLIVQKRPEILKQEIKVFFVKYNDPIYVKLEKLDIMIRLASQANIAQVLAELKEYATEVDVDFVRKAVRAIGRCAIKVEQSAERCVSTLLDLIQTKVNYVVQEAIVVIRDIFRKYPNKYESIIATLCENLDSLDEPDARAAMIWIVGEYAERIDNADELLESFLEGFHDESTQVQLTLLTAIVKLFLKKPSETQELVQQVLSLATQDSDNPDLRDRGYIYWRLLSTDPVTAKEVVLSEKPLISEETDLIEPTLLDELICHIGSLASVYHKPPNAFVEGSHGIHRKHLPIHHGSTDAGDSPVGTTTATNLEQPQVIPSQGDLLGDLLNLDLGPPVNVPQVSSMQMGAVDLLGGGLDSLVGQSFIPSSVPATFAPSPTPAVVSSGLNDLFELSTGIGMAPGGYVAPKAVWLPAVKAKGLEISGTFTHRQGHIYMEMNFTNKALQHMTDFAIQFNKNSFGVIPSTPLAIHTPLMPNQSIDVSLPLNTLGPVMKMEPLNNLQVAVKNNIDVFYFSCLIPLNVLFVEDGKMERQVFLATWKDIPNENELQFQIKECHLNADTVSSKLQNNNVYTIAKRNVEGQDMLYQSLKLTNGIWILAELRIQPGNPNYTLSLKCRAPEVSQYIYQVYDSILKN
Beta-adrenergic receptor kinase 1 (Homo sapiens), sequence (P25098 whole entry, looked up): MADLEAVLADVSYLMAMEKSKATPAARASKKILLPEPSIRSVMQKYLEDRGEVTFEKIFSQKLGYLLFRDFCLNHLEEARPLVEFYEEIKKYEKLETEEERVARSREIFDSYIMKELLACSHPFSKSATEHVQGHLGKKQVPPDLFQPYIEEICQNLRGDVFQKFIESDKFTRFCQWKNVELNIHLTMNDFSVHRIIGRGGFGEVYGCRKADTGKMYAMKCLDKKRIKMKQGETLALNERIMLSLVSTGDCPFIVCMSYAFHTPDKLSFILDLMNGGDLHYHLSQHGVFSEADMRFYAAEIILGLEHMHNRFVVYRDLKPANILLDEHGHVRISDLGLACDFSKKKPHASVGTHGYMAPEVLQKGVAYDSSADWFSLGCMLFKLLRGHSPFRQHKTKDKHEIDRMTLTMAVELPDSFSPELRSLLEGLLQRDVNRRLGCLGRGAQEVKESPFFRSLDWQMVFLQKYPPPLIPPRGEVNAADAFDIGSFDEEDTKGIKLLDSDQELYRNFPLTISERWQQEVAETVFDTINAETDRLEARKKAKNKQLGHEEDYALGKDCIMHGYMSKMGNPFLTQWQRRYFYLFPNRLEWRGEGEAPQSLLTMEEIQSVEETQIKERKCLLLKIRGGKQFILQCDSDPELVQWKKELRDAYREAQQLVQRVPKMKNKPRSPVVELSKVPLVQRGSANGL
Beta-2 adrenergic receptor (Homo sapiens), sequence (P07550 whole entry, looked up): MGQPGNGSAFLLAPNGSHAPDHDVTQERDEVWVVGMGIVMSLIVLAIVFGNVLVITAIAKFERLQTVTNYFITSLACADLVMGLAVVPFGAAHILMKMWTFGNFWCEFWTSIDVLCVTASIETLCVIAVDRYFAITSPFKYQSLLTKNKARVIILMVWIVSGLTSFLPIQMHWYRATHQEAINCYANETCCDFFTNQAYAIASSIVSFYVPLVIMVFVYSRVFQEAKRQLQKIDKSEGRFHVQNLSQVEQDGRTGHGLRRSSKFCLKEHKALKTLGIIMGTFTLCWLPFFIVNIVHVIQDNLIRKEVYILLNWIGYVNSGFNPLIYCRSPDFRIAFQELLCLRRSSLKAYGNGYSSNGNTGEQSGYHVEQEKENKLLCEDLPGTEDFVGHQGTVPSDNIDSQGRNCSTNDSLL

Structure (SMILES)	percent of DMSO control GFP [1]	GFP response vs DMSO [2]	percent response of DMSO control [3]	GFP response vs DMSO [4]	GFP response, % of DMSO [5]	double positive events [6] [%]	vesicle binding response [6]	inhibition [7]	superoxide response (% of plate) [8]	aptamer binding inhibition [9]	response [10]	inhibition [11]	response [12]	binding (% of control) [13]	efflux inhibition (fraction of control) [14]	inhibition [15]	differentiation response [16]
CCOc1cc2c3c(c1)C(C)=CC(C)(C)N3C(=O)C2=O	95% (inactive)	111% (inactive)	103% (inactive)	108% (inactive)	102% (inactive)	43.2	11.7% (active)	35.1% (inactive)	108% (inactive)	0% (inactive)	23% (inactive)	51.5% (inactive)	-5.76% (inactive)	101% (inactive)	-0.13 (inactive)	4% (inactive)	-0.8% (inactive)
CCOCCCNCc1cn(-c2ccc(F)cc2F)nc1-c1ccccc1C	103% (inactive)	98.3% (inactive)	109% (inactive)	93.3% (inactive)	102% (inactive)	61.9	200% (inactive)	-1.49% (inactive)	101% (inactive)	1% (inactive)	-8.93% (inactive)	14.5% (inactive)	4.59% (inactive)	94.2% (inactive)	-0.07 (inactive)	-10% (inactive)	-1.71% (inactive)
COc1cc2c(cc1OC)CN(C(=O)c1ccc(S(=O)(=O)N(C)c3ccccc3)cc1)CC2	95.9% (inactive)	101% (inactive)	99.6% (inactive)	115% (inactive)	111% (inactive)	73.5	605% (inactive)	5.69% (inactive)	57.5% (active)	1% (inactive)	-14.1% (inactive)	-6.13% (inactive)	1.25% (inactive)	96.2% (inactive)	0 (inactive)	5% (inactive)	1.91% (inactive)
CC(C)(Oc1ccc(CCNC(=O)c2ccc(Cl)cc2)cc1)C(=O)O	106% (inactive)	107% (inactive)	96.6% (inactive)	101% (inactive)	103% (inactive)	65.7	137% (inactive)	-8.75% (inactive)	110% (inactive)	3% (inactive)	-3.83% (inactive)	23.2% (inactive)	-4.97% (inactive)	93.5% (inactive)	0.08 (inactive)	19% (inactive)	8.06% (inactive)
O=C(O)c1ccc(C(=O)C(=O)c2ccccc2)cc1	104% (inactive)	98.3% (inactive)	109% (inactive)	101% (inactive)	102% (inactive)	65.4	304% (inactive)	-17.1% (inactive)	110% (inactive)	3% (inactive)	4.67% (inactive)	1.48% (inactive)	0.41% (inactive)	96.6% (inactive)	-0.01 (inactive)	-10% (inactive)	-6.6% (inactive)
CC(=O)OC1c2c(ccc3ccc(=O)oc23)OC(C)(C)C1OC(=O)CC(C)C (stereo not drawn)	103% (inactive)	99.3% (inactive)	104% (inactive)	98% (inactive)	94.2% (inactive)	64.2	1500% (inactive)	19.3% (inactive)	90.3% (inactive)	3% (inactive)	-25.3% (inactive)	1.97% (inactive)	-1.96% (inactive)	100% (inactive)	0.24 (inactive)	15% (inactive)	-3.67% (inactive)
CCC(NC(C)C)C(O)c1ccc(O)c(O)c1 (stereo not drawn)	103% (inactive)	102% (inactive)	100% (inactive)	104% (inactive)	112% (inactive)	60.7	170% (inactive)	-11.3% (inactive)	86.8% (inactive)	4% (inactive)	46% (active)	-1.15% (inactive)	0.42% (inactive)	105% (inactive)	-0.04 (inactive)	2% (inactive)	-0.06% (inactive)
CCC(C)NCCOc1ccccc1C (stereo not drawn)	104% (inactive)	101% (inactive)	105% (inactive)	97% (inactive)	108% (inactive)	61.2	115% (inactive)	5.61% (inactive)	104% (inactive)	-4% (inactive)	-6.41% (inactive)	29% (inactive)	-2.79% (inactive)	96.8% (inactive)	-0.61 (inactive)	12% (inactive)	-16.3% (inactive)
N/C(=N\OC(=O)c1cccc(Br)c1)c1ccncc1	103% (inactive)	105% (inactive)	106% (inactive)	111% (inactive)	94.2% (inactive)	62.9	166% (inactive)	9.63% (inactive)	106% (inactive)	-2% (inactive)	-7.41% (inactive)	43.1% (inactive)	4.2% (inactive)	100% (inactive)	-0.115 (inactive)	8% (inactive)	-4.57% (inactive)
